Where “and” joins values, the source holds several entries; their conditions need not be identical. Identical values can stand only once. Inconclusive results are not listed. Where a structure was tested more than once in an assay, its records may differ in their call. Calls of active or inactive are those of the source. Unless noted, calls follow the shape of the dose curve; as a rule, active = well fitted curve in the direction sought with a large enough effect in the repeat runs; inconclusive = weak or mixed curves; inactive = no such curve, though single readings can be large; an effect the other way counts as inactive or inconclusive.
Experiments:
[1] = qHTS RealTime-Glo MT Cell Viability Assay in HEK293 cells - 0 hour (AID 1224880); also: nearly all actives have a fitted effect of over 45% in size; also: potency is read from the fitted curve at half-maximal effect
Outline: (§1)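 600 HEK293 cells per well, dispensed already mixed with RealTime-Glo MT reagents. Compound dosing came 5 h later. The same wells were read for luminescence at 0, 8, 16, 24, 32 and 40 h of exposure at 37 C.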

[2] = A CellTox Green Cytotoxicity Assay to monitor cytotoxicity in HEK293 cells - 32 hour (AID 1224881); also: nearly all actives have a fitted effect of over 40% in size
Outline: (§2)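 Dead-cell fluorescence measured kinetically: asymmetric cyanine dye, HEK293, 600 cells/well, 5 h settle, 23 nL cpd/DMSO, 37 C, reads 0–40 h every 8 h.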

[3] = A CellTox Green Cytotoxicity Assay to monitor cytotoxicity in HepG2 cells - 0 hour (AID 1224882); also: nearly all actives have a fitted effect of over 35% in size
Outline: (§3)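 First, HepG2 cells (600/well) mixed with reagent were plated; second, after 5 h at 37 C they received compounds via pintool; third, fluorescence was measured at 0 h through 40 h at 8 h intervals.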

[4] = A CellTox Green Cytotoxicity Assay to monitor cytotoxicity in HepG2 cells - 32 hour (AID 1224883); also: nearly all actives have a fitted effect of over 50% in size
Outline: as §3

[5] = A CellTox Green Cytotoxicity Assay to monitor cytotoxicity in HEK293 cells - 8 hour (AID 1224884); also: nearly all actives have a fitted effect of over 35% in size
Outline: as §2

[6] = qHTS RealTime-Glo MT Cell Viability Assay in HepG2 cells - 16 hour (AID 1224885); also: nearly all actives have a fitted effect of over 50% in size
Outline: (§4)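 Compound treatment began 5 h after plating HepG2 cells (600/well) with NanoLuc luciferase and prosubstrate. Plates stayed at 37 C for 40 h; luminescence was captured at six time points, 0 h through 40 h.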

[7] = qHTS RealTime-Glo MT Cell Viability Assay in HEK293 cells - 24 hour (AID 1224886); also: top concentration of the series differs between compounds; nearly all actives have a fitted effect of over 50% in size
Outline: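 Quantitative high-throughput screen of the Tox21 10K library in HEK293: cells and RealTime-Glo reagents plated together, compound added at 5 h, luminescence monitored through 40 h at 37 C.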

[8] = qHTS RealTime-Glo MT Cell Viability Assay in HEK293 cells - 8 hour (AID 1224887); also: top concentration of the series differs between compounds; nearly all actives have a fitted effect of over 50% in size
Outline: as §1

[9] = A CellTox Green Cytotoxicity Assay to monitor cytotoxicity in HEK293 cells - 16 hour (AID 1224888); also: nearly all actives have a fitted effect of over 35% in size
Outline: as §2

[10] = qHTS RealTime-Glo MT Cell Viability Assay in HepG2 cells - 0 hour (AID 1224889); also: nearly all actives have a fitted effect of over 50% in size; also: potency is read from the fitted curve at half-maximal effect
Outline: as §4

[11] = A CellTox Green Cytotoxicity Assay to monitor cytotoxicity in HepG2 cells - 8 hour (AID 1224890); also: nearly all actives have a fitted effect of over 45% in size
Outline: as §3

[12] = qHTS assay to identify small molecule antagonists of the estrogen receptor alpha (ER-alpha) signaling pathway using the BG1 cell line in the presence of 0.1 nM 17-beta-estradiol - cell viability counter screen (AID 1259241); also: nearly all actives have a fitted effect of over 40% in size; also: potency is read from the fitted curve at half-maximal effect
Outline: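 Cells were plated and left 24 hr, compounds in DMSO were pinned in, 17beta-estradiol was added to 0.1 nM final, and after 22 hr CellTiter-Fluor reagent was added for 30 min before fluorescence was read.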

[13] = qHTS assay to identify small molecule antagonists of the androgen receptor (AR) signaling pathway using the MDA cell line in the presence of 0.5 nM R1881 - cell viability counter screen (AID 1259242); also: nearly all actives have a fitted effect of over 45% in size; also: potency is read from the fitted curve at half-maximal effect
Outline: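 qHTS format. MDA-kb2 (MMTV-luc, AR/GR responsive) + cpd + 0.5 nM R1881 final, 16 hr 37C/0% CO2 → CellTiter-Fluor 30 min → fluorescence intensity.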

[14] = qHTS assay to identify small molecule phospholipidosis (PLD) inducers (AID 1259344; active = well fitted curve in the direction sought with a large enough effect; an effect the other way counts as inactive or inconclusive)
Outline: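 Accumulated phospholipid, stained red by LipidTOX during 24 h compound treatment of HepG2 cells at 37 C, is quantified from images as pit number and intensity, normalised per cell using Hoechst-stained nuclei.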

[15] = qHTS assay to identify small molecule HDAC inhibitors (AID 1259364); also: potency is read from the fitted curve at half-maximal effect;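 also: wild-type HCT-116 cells with endogenous class I/II HDAC activity; nearly all actives have a fitted effect of over 45% in size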
Outline: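 Quantitative high-throughput format: overnight-seeded HCT-116 cells got compounds for 2 hr at 37C; HDAC-Glo I/II reagent added, 30 min RT, luminescence measured.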

[16] = qHTS assay to identify small molecule HDAC inhibitors - cell viability counter screen (AID 1259365)
Outline: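 Counter screen in wild-type HCT-116 cells: compounds dissolved in DMSO are pin-transferred onto overnight-plated cells and left 2hr at 37C. ATP-based CellTiter-Glo luminescence then measures viable cells.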

[17] = qHTS assay to identify small molecule agonists of the sonic hedgehog signaling (Shh) pathway - cell viability counter screen (AID 1259366); also: nearly all actives have a fitted effect of over 50% in size; also: potency is read from the fitted curve at half-maximal effect
Outline: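 Cells are plated at 2,000 per well and left 4hr at 37C, 5% CO2 before compound addition. After 23hr of treatment, CellTiter-Fluor reagent is added for 1hr at 37C and fluorescence is measured.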

[18] = qHTS assay to identify small molecule antagonists of the sonic hedgehog signaling (Shh) pathway - cell viability counter screen (AID 1259367); also: nearly all actives have a fitted effect of over 55% in size; also: potency is read from the fitted curve at half-maximal effect
Outline: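 CellTiter-Fluor signal in conditioned medium-stimulated 3T3 Gli1-Luc cells, 23 hr compound exposure, 37C.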

[19] = molecular target: Estrogen receptor (Homo sapiens) (UniProt P03372); assay: qHTS assay to identify small molecule antagonists of the estrogen receptor alpha (ER-alpha) signaling pathway using the BG1 cell line in the presence of 0.1 nM 17-beta-estradiol (AID 1259244); also: nearly all actives have a fitted effect of over 50% in size
Sequence of Estrogen receptor (Homo sapiens) (P03372 whole entry, looked up): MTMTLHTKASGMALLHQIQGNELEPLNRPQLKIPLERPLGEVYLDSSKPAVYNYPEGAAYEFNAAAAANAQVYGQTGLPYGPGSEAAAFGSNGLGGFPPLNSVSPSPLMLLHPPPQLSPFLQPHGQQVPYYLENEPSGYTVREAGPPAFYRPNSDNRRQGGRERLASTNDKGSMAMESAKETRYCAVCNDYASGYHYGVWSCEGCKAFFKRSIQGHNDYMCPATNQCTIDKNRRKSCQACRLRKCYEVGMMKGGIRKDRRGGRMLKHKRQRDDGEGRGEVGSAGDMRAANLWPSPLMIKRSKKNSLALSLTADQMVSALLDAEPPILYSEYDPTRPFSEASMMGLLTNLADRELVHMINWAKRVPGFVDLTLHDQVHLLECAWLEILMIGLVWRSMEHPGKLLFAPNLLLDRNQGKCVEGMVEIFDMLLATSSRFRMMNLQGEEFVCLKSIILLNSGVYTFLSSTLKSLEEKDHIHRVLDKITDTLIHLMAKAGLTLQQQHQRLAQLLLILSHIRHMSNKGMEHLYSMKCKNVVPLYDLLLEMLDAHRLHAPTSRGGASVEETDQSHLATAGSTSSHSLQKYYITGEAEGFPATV
Outline: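 Reporter is a stably transfected luciferase under four estrogen responsive elements in VM7Luc4E2 cells expressing native full-length ER-alpha; inhibition of 0.1 nM (final) 17beta-estradiol-driven signal over 22 h is read by luminescence.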

Measured: Potency

NC(=O)NC1NC(=O)NC1=O (stereo not drawn)
not listed: [19]
inactive: all other assays above

OCCc1ccccc1
not listed: [19]
inactive: all other assays above

Cc1ccccc1C(OCCN(C)C)c1ccccc1 (stereo not drawn)
not listed: [14]
inactive: all other assays above

O=C(O)c1cc(N=Nc2ccc(S(=O)(=O)Nc3ccccn3)cc2)ccc1O
active: [1] 12.3 µM and 19.5 µM and 16.9 µM | [10] 11 µM and 21.9 µM | [12] 24.4 µM and 30.6 µM | [15] 27.3 µM | [17] 21.8 µM and 24.3 µM | [18] 21.8 µM and 27.3 µM
27.4 µM (active) and inactive: [13]
not listed: [19]
inactive: all other assays above

CC(=O)OCC(COC(C)=O)OC(C)=O
not listed: [19]
inactive: all other assays above

CNC[C@H](O)c1cccc(O)c1
not listed: [19]
inactive: all other assays above

O=S(=O)(O)NC1CCCCC1
not listed: [19]
inactive: all other assays above

CCCCOC(=O)CC(CC(=O)OCCCC)(OC(C)=O)C(=O)OCCCC
not listed: [19]
inactive: all other assays above

Nc1ccn([C@H]2CC[C@@H](CO)O2)c(=O)n1
inactive: all assays above

Nc1ccc(S(=O)(=O)c2ccc(N)cc2)cc1
inactive: all assays above

O=S(=O)(O)c1ccc2cc(O)ccc2c1
not listed: [14] | [19]
inactive: all other assays above

O=C(O)c1[nH]n(-c2ccc(S(=O)(=O)O)cc2)c(=O)c1N=Nc1ccc(S(=O)(=O)O)cc1
active: [12] 48.7 µM and 28.6 µM | [17] 27.4 µM and 25.5 µM | [18] 30.7 µM and 25.5 µM
not listed: [13]
inactive: all other assays above

CCC1(c2ccccc2)C(=O)NCNC1=O
not listed: [19]
inactive: all other assays above

O=C1CN(/N=C/c2ccc([N+](=O)[O-])o2)C(=O)N1
active: [17] 48.6 µM | [18] 48.4 µM and 38.6 µM
not listed: [12]
inactive: all other assays above

From PubChem BioAssay (Tox21)
